The text below walks through data of PubChem BioAssay (NCATS).

Molecules are shown by their SMILES. Where “and” joins values, the source holds several entries; their conditions need not be identical. Equal values may be shown once. Inconclusive results are not listed. Values without a mark were called inactive. Calls of active or inactive are those of the source. Calls come from the whole dose curve; as a rule, active = well fitted inhibition curve with a large enough effect; inconclusive = small, poorly fitted or top-dose-only effect; inactive = flat fitted curve, though single readings scatter.

In one test the test system is CRL-7250. In words: Cytotoxic Profiling of Annotated Libraries Using Quantitative High-Throughput Screening (AID 1296008). For max response: % is set by controls: 0 for no effect and ±100 for the full control effect. Particulars: Five cell lines viability, CellTiter-Glo ATP luminescence, 48-72 h; max response: hits give low values. The essentials: (§1)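 Cytotoxicity was measured as CellTiter-Glo ATP luminescence, read after 10 min at room temperature. Compound treatment of the cells lasted 48 or 72 hr at 37 degrees Celsius in a qHTS format.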
Background: In ATP-based viability assays light output follows the ATP content of the culture.

In test [1] the test system is HaCat. The description is as above. Particulars: Five cell lines viability, CellTiter-Glo ATP luminescence, 48-72 h; max response: hits give low values. The essentials:
as §1

Another test concerns KB-3-1. The test is described as above. The following applies: Five cell lines viability, CellTiter-Glo ATP luminescence, 48-72 h; max response: hits give low values. The method, boiled down:
as §1

The next test concerns NIH3T3. The test is described as above. Particulars: Five cell lines viability, CellTiter-Glo ATP luminescence, 48-72 h; max response: hits give low values. The essentials: as §1
Test [2] deals with HACAT. In words: qHTS assay to identify novel small-molecules to repurpose for Merkel cell carcinoma treatment (AID 1296009). The following applies: MCC and control cell lines, CellTiter-Glo viability, 72 h; at 44.8 µM (top of the series) unless noted. The method, boiled down: (§2)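 After compound transfer in DMSO, plates were kept 72 hr at 37 degree celsius. Luminescent ATP signal from CellTiter-Glo served as viability measure, normalized against DMSO and no-cell controls.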
(In general: In qHTS, concentration-response curves come from the screen itself.)

Another test has as its system MCC-13. Described as above. Particulars: MCC and control cell lines, CellTiter-Glo viability, 72 h; series mostly up to 46 µM. The essentials: as §2
For another test, the system named is MCC-26. Described as above. Particulars: MCC and control cell lines, CellTiter-Glo viability, 72 h; series mostly up to 46 µM. The essentials:
as §2

The test system of the next test is MKL-1. Described as above. Particulars: MCC and control cell lines, CellTiter-Glo viability, 72 h; series mostly up to 46 µM. The method, boiled down: as §2
Another test concerns MKL-2. Described as above. The following applies: MCC and control cell lines, CellTiter-Glo viability, 72 h; series mostly up to 46 µM. The essentials: as §2
The test system of the next test is UISO. The test is described as above. The following applies: MCC and control cell lines, CellTiter-Glo viability, 72 h; series mostly up to 46 µM. The method, boiled down: as §2
For another test, the system named is WaGa. The test is described as above. Particulars: MCC and control cell lines, CellTiter-Glo viability, 72 h; series mostly up to 46 µM. The essentials: as §2
A further test deals with TAB113. Description: qHTS profiling for inhibitors of Plasmodium falciparum proliferation (AID 504749). The following applies: P. falciparum in erythrocytes, SYBR Green DNA, 72 h; series mostly up to 28.7 µM. The method, boiled down:
(§3)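 Three-day growth assay of blood-stage parasites in erythrocytes (0.3% parasitemia, 2.5% hematocrit) at 37 C, 5% CO2, quantified by SYBR Green DNA staining after overnight detergent lysis.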

A further test deals with W2. The test is described as above. Particulars: P. falciparum in erythrocytes, SYBR Green DNA, 72 h; series mostly up to 28.7 µM. The essentials: as §3
The test system of a further test is SC27B. Described as above. The following applies: P. falciparum in erythrocytes, SYBR Green DNA, 72 h; series mostly up to 28.7 µM. The essentials:
as §3

The test system of a further test is TAB109. The description is as above. Particulars: P. falciparum in erythrocytes, SYBR Green DNA, 72 h; series mostly up to 28.7 µM. The essentials: as §3
The test system of a further test is TAB165. Described as above. Particulars: P. falciparum in erythrocytes, SYBR Green DNA, 72 h; series mostly up to 28.7 µM. The method, boiled down:
as §3

The next test concerns HEK293. Description: Cytotoxic Profiling of Annotated Libraries Using Quantitative High-Throughput Screening (AID 1296008). For max response: % is set by controls: 0 for no effect and ±100 for the full control effect. Particulars: Five cell lines viability, CellTiter-Glo ATP luminescence, 48-72 h; max response: hits give low values. The method, boiled down: as §1
The test system of the next test is HEK293T. Description: qHTS assay to identify novel small-molecules to repurpose for Merkel cell carcinoma treatment (AID 1296009). Particulars: MCC and control cell lines, CellTiter-Glo viability, 72 h; at 44.8 µM (top of the series). The method, boiled down: as §2
Note: nearly all actives have a fitted effect of over 60% in size.
Potency is the fitted concentration of half-maximal effect.

Consider `CN(C)C(=O)Oc1cc(OC(=O)N(C)C)cc(C(O)CNC(C)(C)C)c1` (centres undefined), for which the results for the max response with CRL-7250, with KB-3-1 and in the test on NIH3T3 were -6.2%, -2.49% and -1.01%, respectively. In addition, the result with HaCat [1] and in the test with HACAT [2] was inactive. In addition, the Potency result with MCC-13, with MCC-26, with MKL-1, with MKL-2, in the test on UISO and in the test with WaGa was “inactive” each time.

Turning to `CC(C)=CCN1CC[C@@]2(C)c3cc(O)ccc3C[C@@H]1[C@@H]2C`, the max response in the test on CRL-7250 was -10.3%; in the test on HaCat [1], -13.3%; in the test on KB-3-1, -12.1%; with NIH3T3, -2.79%. Moreover, the Potency entry with MCC-13, in the test with MCC-26, in the test on MKL-1, with MKL-2 and with UISO was “inactive” each time.

For `CN1CCc2cc(Cl)c(O)cc2[C@H]2c3ccccc3CC[C@@H]21`, the Potency entry in the test on TAB113, in the test on MCC-13, with MCC-26, with MKL-1, in the test with MKL-2 and in the test on UISO was “inactive” throughout. Further, the Potency with W2 was 4.78 µM (active). Further, the results for the max response in the test on CRL-7250, with KB-3-1 and in the test with NIH3T3 were -3.76%, 18% and -2.57%, respectively. In addition, the call in the test on HaCat [1] and in the test with HACAT [2] was inactive.

For the compound `CCCN(CCC)CCc1c[nH]c2ccccc12`, the max response in the test with CRL-7250 was -1.07%; with HaCat [1], -5.54%; in the test on KB-3-1, -20.7%; in the test on NIH3T3, 3.34%. Also, the Potency entry with MCC-13, with MCC-26, in the test on MKL-1, in the test on MKL-2 and with WaGa was “inactive” in each case.

As for `C[C@]12C=CC(=O)C=C1CC[C@@H]1[C@@H]2CC[C@@]2(C)[C@H]1CC[C@]2(C)O`, the Potency entry in the test with SC27B, with TAB109, in the test on TAB113, in the test on TAB165, with W2 and with MCC-13 was “inactive” each time. Further, the Potency entry in the test on MCC-26, with MKL-1 and with MKL-2 was “inactive” throughout. Also, the max response with CRL-7250 was -25.8%; with HaCat [1] it was -43.5%; in the test on KB-3-1 it was -13.2%; in the test with NIH3T3, -13.6%.

For the compound `C[C@H](CN1CCOCC1)C(C(=O)N1CCCC1)(c1ccccc1)c1ccccc1`, the max response in the test with CRL-7250 was -21.1%; in the test with HaCat [1], -13.3%; with KB-3-1, 1.9%; with NIH3T3 it was -7.32%. Also, the Potency result with MCC-13, with MCC-26, in the test with MKL-1 and with MKL-2 was “inactive” in each case.

On to `CNC(C)Cc1ccccc1OC` (centres undefined), for which the max response in the test with CRL-7250 was -10.9%; in the test on HaCat [1], -16.5%; with KB-3-1, 2.15%; in the test on NIH3T3 it was -6.74%. Further, the Potency entry in the test with MCC-13, with MCC-26, in the test on MKL-1, with MKL-2, in the test with UISO and in the test on WaGa was “inactive” throughout.

Take `CN(C)C(=S)SSC(=S)N(C)C`: the Potency in the test with SC27B is 6.31 µM (active); in the test on TAB109, 1.58 µM (active); in the test with TAB113, 3.98 µM (active); with TAB165, 2.51 µM (active); in the test on W2, 0.849 µM (active); with CRL-7250 it was 0.75 µM (active). For the same compound, the Potency is 0.422 µM (active) with NIH3T3; 0.299 µM (active) in the test with MCC-26; 0.596 µM (active) with MKL-1; 0.596 µM (active) in the test with MKL-2; 0.211 µM (active) in the test with UISO; 0.668 µM (active) with WaGa. Besides, the max response in the test on KB-3-1 was -0.0008%.

For `Cc1c(Cl)c(=O)oc2cc(OP(=O)(OCCCl)OCCCl)ccc12`, the Potency was 7.94 µM (active) in the test on SC27B; 10 µM (active) in the test on TAB109; 10 µM (active) with TAB113; 7.08 µM (active) with TAB165; 6.75 µM (active) with W2. Further, the max response is 1.96% in the test with HaCat [1], -0.0609% with KB-3-1 and -22.4% in the test with NIH3T3. Moreover, the Potency entry in the test with MCC-13, in the test on MCC-26, in the test with MKL-1, in the test with MKL-2, with UISO and in the test on WaGa was “inactive” each time.

Consider `CN1CCC(N(Cc2ccccc2)c2ccccc2)CC1`, for which the max response is -21.6% with CRL-7250 and -20.5% in the test with NIH3T3. Also, the result in the test on HaCat [1] and in the test with HACAT [2] was inactive. Besides, the Potency entry with MCC-13, in the test on MCC-26, with MKL-1 and in the test with UISO was “inactive” each time.

On to `Oc1ccc2[nH]cc(CCCCN3CC=C(c4ccccc4)CC3)c2c1`, for which the Potency is 11.2 µM (active) with TAB165; 5.36 µM (active) in the test with W2; 8.41 µM (active) in the test with MKL-1; 5.96 µM (active) with MKL-2; 8.41 µM (active) in the test with UISO; 2.99 µM (active) in the test on WaGa. Further, the max response was 4.19% in the test on CRL-7250 and 7.3% in the test on KB-3-1. Moreover, the call in the test with HaCat [1] and in the test on HACAT [2] was inactive. In addition, the Potency result in the test on MCC-13 and in the test with MCC-26 was “inactive” in each case.

On to `Sc1ccccc1Cl`, for which the max response with CRL-7250 was 1.34%; in the test with HaCat [1], -3.98%; in the test on NIH3T3 it was 2.05%. Besides, the Potency result in the test on MCC-13, with MCC-26, in the test with MKL-1, in the test on MKL-2, with UISO and in the test with WaGa was “inactive” each time.

With `Oc1ccc([C@H]2CNCc3c2ccc(O)c3O)cc1O`, the compound was classed as inactive with HaCat [1] and in the test on HACAT [2]. The values for the max response in the test on KB-3-1 and in the test on NIH3T3 were -14.2% and -2.59%, respectively. Besides, the Potency entry in the test on MCC-13, in the test on MCC-26 and in the test on UISO was “inactive” in each case. Besides, in the test with MKL-2, the Potency was 13.3 µM (active).

Turning to `CC(CC(C#N)(c1ccccc1)c1ccccc1)N(C)C` (centres undefined), the results for the Potency with HEK293 and with WaGa were 24.3 µM (active) and 43.3 µM (active), respectively. The max response in the test with HaCat [1] is -5.96%; in the test with KB-3-1 it was -8.06%; in the test with NIH3T3, -12.2%. Also, the Potency result with MCC-26 and with MKL-1 was “inactive” in each case.

Consider `CC1=C2[C@H]3OC(=O)[C@@H](C)[C@@H]3CC[C@@]2(C)C=CC1=O`, for which the max response in the test on HEK293 was -1.89%; in the test on KB-3-1, 27.1%; in the test with NIH3T3, -1.04%. Further, the compound was classed as inactive in the test with HaCat [1] and in the test with HACAT [2]. For the same compound, the Potency entry in the test on MCC-13, in the test with MCC-26, in the test on MKL-1, with MKL-2, in the test with UISO and in the test with WaGa was “inactive” throughout.

As for `COc1cc(CC(C)N)c(OC)cc1Br` (centres undefined), the Potency in the test on HEK293 was 14.2 µM (active); in the test with MKL-2 it was 3.18 µM (active); with WaGa, 50.4 µM (active). For the same compound, the max response with HaCat [1] was -6.81%; in the test on KB-3-1 it was -7.67% and -13.5%.

`O=C(CCCCl)c1ccc(F)cc1`: the max response was 0.989% in the test with CRL-7250, 4.12% in the test with HaCat [1] and -0.659% with NIH3T3. For the same compound, in the test on HEK293T, the result was inactive. For the same compound, the Potency entry in the test with MCC-13, with MCC-26, in the test with MKL-1, in the test on MKL-2, in the test with UISO and in the test with WaGa was “inactive” each time.
